Rows were chosen to be rich in hits. Some 10% of all compounds tested hit in one or more screens of this group.
KB-V1 cytotox: kills drug-selected multidrug resistant KB-V1 cells; Potency, µM (top dose mostly 46.1 µM), hits mostly cytotoxic; actives 3.4% (n = 400,000); KB-V1 MDR cells viability, CellTiter-Glo, 72 h; AID 1347076; also: % is scaled to controls: 0 for no effect and ±100 for the full control effect; nearly all actives have a fitted effect of over 60% in size
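KB-V1 cells (P-gp-expressing MDR subline of KB-3-1) in phenol-red-free DMEM with 10% FBS were exposed to library compounds over a concentration series for 72 h at 37 degrees C. Viability read by CellTiter-Glo luminescence; concentration-effect curves fitted after normalization.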
SW480 rereplic: DNA re-replication induction in SW480 cells. actives 1.8% (n = 340,000). SW480 DNA re-replication, Hoechst DNA content imaging, 48 h. Potency, µM (titrated, usually from 46.1 µM), for the others: top-dose re-replication activation, usual class: activators; also: % of control where 0% means no effect; nearly all actives have a fitted effect of over 55% in size
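Per well, 250 cells were exposed to pinned compound for 48 hr. Nuclear DNA was visualised with Hoechst (40 min, 37 C) and total object intensity recorded by fluorescence scanning.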
Gal4-VP16 FLuc: counter-screen for ROR gamma inhibitors: Gal4-VP16 reporter | Drosophila S2 Gal4-VP16 UAS-luciferase, luminescence, 20 h | Potency, µM (series often up to 53.6 µM), without a hit: top-dose activity, negative = inhibition, usual class: inhibitors | actives 3.5% (n = 310,000);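 also: Gal4-VP16 expression switched on by copper sulfate through the metallothionein promoter; % is scaled to controls: 0 for no effect and ±100 for the full control effect; nearly all actives have a fitted effect of over 50% in size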
MCF10A rerep: induces DNA re-replication in MCF 10a normal breast cells; MCF 10A DNA re-replication, Hoechst nuclear intensity, 48 h; Potency, µM (titrated, usually from 46.1 µM), for inactives: at the highest dose activity, positive = re-replication, usual class: activators; actives 2.9% (n = 350,000); AID 624296; also: % of control where 0% means no effect; nearly all actives have a fitted effect of over 50% in size
RORg inh: blocks mouse ROR gamma transcriptional activity; Drosophila S2 Gal4-RORgamma UAS-luciferase reporter, 20 h; Potency, µM (series often up to 53.6 µM), for inactives: at the top dose activity change, negative = inhibition, most hits filed as inhibitors; actives 5.4% (n = 310,000); AID 2551; also: % is scaled to controls: 0 for no effect and ±100 for the full control effect; nearly all actives have a fitted effect of over 60% in size
Target sequence (P51450 whole entry, looked up, the tested form may be a part): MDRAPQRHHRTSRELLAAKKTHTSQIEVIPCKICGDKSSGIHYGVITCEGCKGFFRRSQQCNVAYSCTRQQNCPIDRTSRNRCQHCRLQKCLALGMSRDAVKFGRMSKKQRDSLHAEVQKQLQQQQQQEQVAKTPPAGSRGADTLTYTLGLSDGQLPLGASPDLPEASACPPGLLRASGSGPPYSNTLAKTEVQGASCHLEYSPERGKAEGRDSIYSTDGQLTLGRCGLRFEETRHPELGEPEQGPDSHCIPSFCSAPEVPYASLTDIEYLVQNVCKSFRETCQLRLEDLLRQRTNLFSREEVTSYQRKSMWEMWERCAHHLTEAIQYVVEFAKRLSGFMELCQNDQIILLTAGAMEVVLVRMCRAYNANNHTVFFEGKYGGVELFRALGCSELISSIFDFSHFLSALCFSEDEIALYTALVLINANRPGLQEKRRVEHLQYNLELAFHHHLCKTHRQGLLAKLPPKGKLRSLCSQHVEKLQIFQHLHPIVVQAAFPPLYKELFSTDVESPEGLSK
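Stable Schneider cell line, Gal4 DNA-binding domain fused to ROR gamma, UAS-luciferase. Cmpd 1 hr RT → CuSO4 700 uM final → 20 hr RT → luciferase reagent 10 min → luminescence.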
KB-3-1 tox: KB-3-1 parental cell cytotoxicity. actives 1.4% (n = 400,000). Potency, µM (highest dose often 46.1 µM), actives largely listed as cytotoxic. KB-3-1 viability, CellTiter-Glo ATP luminescence, 72 h; also: % is scaled to controls: 0 for no effect and ±100 for the full control effect; nearly all actives have a fitted effect of over 60% in size
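Luminescent ATP read-out (CellTiter-Glo) measures survival of drug-naive KB-3-1 cells after 72 h compound exposure at 37 °C. Titration series was screened from lowest to highest concentration, with DMSO vehicle plates as background controls.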
* hit, by the source's call; [ ] = another dose, or the depositor's remark. Calls follow the shape of the dose curve; as a rule, active = well fitted curve in the direction sought with a large enough effect; inconclusive = small, poorly fitted or top-dose-only effect, or another doubt; inactive = no such curve, though single readings can be large; an effect the other way counts as inactive or inconclusive. Potency is read from the fitted curve at half-maximal effect.

What do the screens show for `CC1(C)CC(=O)C2=C(C1)NC(SCC(=O)Nc1ccccc1)=C(C#N)C21CCCCC1`?
KB-V1 cytotox: 21µM*; SW480 rereplic: 1%; Gal4-VP16 FLuc: -22%; MCF10A rerep: 26%; RORg inh: 10%; KB-3-1 tox: inconclusive

Results for C#CCn1c(=O)c2c(nc(/C=C/c3cccc(OC)c3)n2C)n(CCCOP(=O)(O)O)c1=O ?
Gal4-VP16 FLuc: -4%; RORg inh: -3%

What do the screens show for `Cc1cc(C)cc(OC(=O)c2cc(-c3ccc4c(c3)OCCO4)on2)c1`?
KB-V1 cytotox: inactive; KB-3-1 tox: inactive

Results for Cc1cccc(-n2c(C)cc(/C=C3\NC(=O)NC3=O)c2C)c1 ?
KB-V1 cytotox: inconclusive; SW480 rereplic: inconclusive; Gal4-VP16 FLuc: -3%; MCF10A rerep: 16µM*; RORg inh: 1%; KB-3-1 tox: inactive

How did COc1ccc(CNc2ccc(C)c(C)c2)cc1 do in these assays?
KB-V1 cytotox: inactive; SW480 rereplic: -4%; Gal4-VP16 FLuc: 18%; MCF10A rerep: 8%; RORg inh: 27%; KB-3-1 tox: inactive

Results for O=C(Nc1nnc(SCC(=O)N2CCOCC2)s1)c1ccccc1Cl ?
KB-V1 cytotox: inactive; SW480 rereplic: 3%; Gal4-VP16 FLuc: 6.3µM*; MCF10A rerep: -4%; RORg inh: 10µM*; KB-3-1 tox: inactive

How did CC1(C)Oc2ccc3ccc(=O)oc3c2/C(=C/Nc2ccccc2)C1=O do in these assays?
KB-V1 cytotox: inconclusive; SW480 rereplic: inconclusive; Gal4-VP16 FLuc: -11%; MCF10A rerep: inconclusive; RORg inh: -31%; KB-3-1 tox: inactive

What do the screens show for `Cc1ccc(C(=O)CC(=O)COc2ccc(Cl)cc2C)cc1`?
KB-V1 cytotox: inconclusive; SW480 rereplic: -36%; Gal4-VP16 FLuc: 4.5µM*; MCF10A rerep: 0%; RORg inh: 10µM*; KB-3-1 tox: inactive

What do the screens show for `COc1ccccc1/C=N/NC(=O)c1cccc2ccccc12`?
KB-V1 cytotox: inactive; SW480 rereplic: inconclusive; Gal4-VP16 FLuc: 7%; MCF10A rerep: -3%; RORg inh: -40%[1.91 µM]; KB-3-1 tox: inactive

How did CC1CCC(C(=O)NC(C(=O)N2CCN(c3ccccn3)CC2)C(C)C)CC1 (stereo not drawn) do in these assays?
KB-V1 cytotox: 3.3µM*; SW480 rereplic: 4%; Gal4-VP16 FLuc: -26%; MCF10A rerep: 7%; RORg inh: 26%; KB-3-1 tox: inactive

What do the screens show for `CCOC(=O)C(=Cc1ccccc1)C(=O)OCC`?
Gal4-VP16 FLuc: 13µM*; RORg inh: 13µM*

Results for CC(C)c1c(O)ccc2c1CCC1C(C)(C)CCC[C@@]21C (stereo partly drawn) ?
Gal4-VP16 FLuc: 10µM*; RORg inh: inconclusive

Results for CC(C)CC(=O)NC(=S)NCCc1ccccc1 ?
KB-V1 cytotox: inactive; SW480 rereplic: -5%[9.22 µM]; Gal4-VP16 FLuc: 7.9µM*; MCF10A rerep: -10%; RORg inh: 1.8µM*; KB-3-1 tox: inactive

How did CC1CCCN(C(=O)N2c3ccccc3Sc3ccccc32)C1 (stereo not drawn) do in these assays?
KB-V1 cytotox: inconclusive; SW480 rereplic: inconclusive; Gal4-VP16 FLuc: 1%; MCF10A rerep: inconclusive; RORg inh: -11%; KB-3-1 tox: inactive

What do the screens show for `COc1cc2ccccc2cc1C(=O)N(CCN(C)C)c1nc2c(F)cc(F)cc2s1`?
KB-V1 cytotox: inactive; SW480 rereplic: -10%; Gal4-VP16 FLuc: -17%; MCF10A rerep: inconclusive; RORg inh: 18%; KB-3-1 tox: inactive

Results for O=C(O)c1ccc(NN=Cc2cc(=O)[nH]c(=O)[nH]2)cc1 ?
KB-V1 cytotox: inactive; SW480 rereplic: -4%; MCF10A rerep: -6%; KB-3-1 tox: inactive

What do the screens show for `Cc1cc(Br)ccc1NC(=O)CN(C)C(=O)CSC(=S)N1CCCC1`?
KB-V1 cytotox: 13µM*; SW480 rereplic: -5%; MCF10A rerep: -2%; KB-3-1 tox: inactive

Results for Cc1ccc2c(c1)-c1c(c(C(=O)NCCc3ccccc3)nn1C)CS2 ?
KB-V1 cytotox: inactive; KB-3-1 tox: inactive

Results for CCOc1ccc(NC(=O)Cn2c(=O)c(CNc3ccc(OC)cc3)cc3ccc(OC)cc32)cc1 ?
KB-V1 cytotox: inactive; KB-3-1 tox: inactive

How did O=c1c(-c2cccs2)nc2cnc(Oc3cccc(Cl)c3)nc2n1C[C@H]1CCCO1 do in these assays?
Gal4-VP16 FLuc: -20%; RORg inh: inconclusive

How did COc1ccc(Br)c(C(=O)Nc2cc3c(cc2N2CCOCC2)n(C)c(=O)n3C)c1 do in these assays?
KB-V1 cytotox: inactive; KB-3-1 tox: inconclusive

Results for CCOc1ccc(-n2c(=O)c3c(C)c(C)sc3n(Cc3c(F)cccc3Cl)c2=O)cc1 ?
KB-V1 cytotox: inactive; KB-3-1 tox: inactive

How did S=c1[nH]nc(-c2cc(-c3ccccc3)n[nH]2)n1/N=C/c1ccccc1 do in these assays?
KB-V1 cytotox: inactive; SW480 rereplic: inconclusive; Gal4-VP16 FLuc: -19%; MCF10A rerep: inconclusive; RORg inh: -38%; KB-3-1 tox: inactive

What do the screens show for `CCCn1c(C2CCCN2c2nc(-c3cccc(Br)c3)cs2)nc2ccccc21` (stereo not drawn)?
KB-V1 cytotox: inactive; SW480 rereplic: 5%; Gal4-VP16 FLuc: inconclusive; MCF10A rerep: 6%; RORg inh: 2.5µM*; KB-3-1 tox: inactive

Results for CC(C)(C)NC(=O)C(c1ccncc1)N(Cc1ccco1)C(=O)c1ccc(-c2ccccc2)[nH]1 (stereo not drawn) ?
KB-V1 cytotox: inconclusive; SW480 rereplic: inconclusive; Gal4-VP16 FLuc: 18µM*; MCF10A rerep: 21µM*; RORg inh: 7.1µM*; KB-3-1 tox: inactive

How did CCOc1ccc(CCNC(=O)c2cc(Nc3ccc(C)cc3C)nc3ccccc23)cc1OCC do in these assays?
KB-V1 cytotox: inactive; KB-3-1 tox: inactive

What do the screens show for `Nc1nc(-c2ccccn2)nc(N)c1Cc1ccc(Cl)cc1Cl`?
KB-V1 cytotox: inconclusive; SW480 rereplic: 10µM*; Gal4-VP16 FLuc: 8.9µM*; MCF10A rerep: inconclusive; RORg inh: 4µM*; KB-3-1 tox: inconclusive

Screening data: PubChem BioAssay, National Center for Advancing Translational Sciences (NCATS)
